Experimental data reported in the supplement of paper PMC10849652.
About 8,800 targets were measured; listed, in parts, are those with a hit and a random draw of the rest. About 0.5% of all pairs of compound and target were hits.

Experiments:
Test in all cases: log2 fold change, soluble protein after heating vs DMSO (PISA); higher = thermal stabilisation; K562 lysate, 10 uM; active = over 0.2 and 3.5 SD of the protein, either way, in both replicates (recomputed)
erlotinib = compound: C#Cc1cccc(Nc2ncnc3cc(OCCOC)c(OCCOC)cc23)c1 [erlotinib]
How it was run: (§1)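 Following dounce homogenisation of K562 pellets in PBS pH 7.4 with 1 mM MgCl2, crude extract at 1 mg/mL protein was incubated for 30 min with 10 μM compound. Aliquots were then heated for 3 min over 48°C-58°C and pooled, NP-40 was added to 0.5% at 4°C, and soluble protein was recovered as the supernatant at 21,000xg for 90 min. Channel-sum-equalised TMTpro 16plex LC-MS/MS quantified this protein. Each value, from duplicates, is a log-two fold change in thermal stability relative to solvent controls.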

[1] = compound: C/C(=N\NC(=O)C1=CC(=CC=C1)S(=O)(=O)N2CCOCC2)/C3=C(C=CC(=C3)Cl)O
How it was run: as §1

[2] = compound: C1=CC(=CC=C1C2=NC3=C(N2)C=C(C=C3)C(=O)N)OC4=CC=C(C=C4)Cl
How it was run: as §1

[3] = compound: C1=CC2=C(C=CC(=C2)/C=C\3/C(=O)NC(=NCC4=CC=CS4)S3)N=C1
How it was run: as §1

[4] = compound: C1=CC2=NC=CN=C2C=C1/C=C/3\C(=O)NC(=O)S3
How it was run: as §1

[5] = compound: C1=CC=C(C=C1)C2=NC(=C(N2)C3=CC=NC=C3)C4=CC(=C(C=C4)Cl)O
How it was run: as §1

[6] = compound: C1=CC=C2C(=C1)C3=NNC4=CC=CC(=C43)C2=O
How it was run: as §1

[7] = compound: C1CCN(C1)C(=O)NC2=CC=CC(=C2)NC3=NC=C(C(=N3)NCCC4=CN=CN4)Br
How it was run: as §1

[8] = compound: C1CN(CCC1(CC2=CC=C(C=C2)Cl)N)C3=NC=NC4=C3C=CN4
How it was run: as §1

IRAK-1-4 Inhibitor I = compound: C1COCCN1CCN2C3=CC=CC=C3N=C2NC(=O)C4=CC(=CC=C4)[N+](=O)[O-] [IRAK-1-4 Inhibitor I]
How it was run: as §1

Measured: log2 fold change

PDE4DIP isoform 4 (UniProt Q5VU43)
inactive: erlotinib 0.002 | [1] -0.026 | [2] 0.017 | [3] 0.004 | [4] -0.004 | [5] 0 | [6] -0.111 | [7] -0.009 | [8] 0.055 | IRAK-1-4 Inhibitor I 0.024

PDCD6IP (UniProt Q8WUM4)
inactive: erlotinib -0.016 | [1] 0.021 | [2] -0.036 | [3] 0 | [4] 0.108 | [5] 0.03 | [6] 0.013 | [7] 0.07 | [8] 0.012 | IRAK-1-4 Inhibitor I -0.094

PIK3CB (UniProt P42338)
inactive: erlotinib -0.024 | [1] -0.014 | [2] -0.045 | [3] 0.159 | [4] 0.412 | [5] 0.019 | [6] 0.095 | [7] 0.002 | [8] 0.052 | IRAK-1-4 Inhibitor I 0.037

PPP2R5B (UniProt Q15173)
inactive: erlotinib -0.026 | [1] 0.038 | [2] 0.056 | [3] -0.106 | [4] 0.123 | [5] 0 | [6] 0.052 | [7] -0.051 | [8] -0.042 | IRAK-1-4 Inhibitor I 0.016

PCBP2 (UniProt H3BRU6)
inactive: erlotinib 0.094 | [1] -0.272 | [2] 0.166 | [3] 0.061 | [4] -0.057 | [5] -0.034 | [6] -0.15 | [7] -0.196 | [8] -0.096 | IRAK-1-4 Inhibitor I 0.009

POLR3E (UniProt Q9NVU0)
inactive: erlotinib 0.003 | [1] 0.003 | [2] -0.007 | [3] 0.017 | [4] 0.005 | [5] 0.006 | [6] -0.001 | [7] -0.03 | [8] -0.007 | IRAK-1-4 Inhibitor I -0.016

PRAME (UniProt P78395)
UniProt P78395, sequence (P78395 whole entry, looked up): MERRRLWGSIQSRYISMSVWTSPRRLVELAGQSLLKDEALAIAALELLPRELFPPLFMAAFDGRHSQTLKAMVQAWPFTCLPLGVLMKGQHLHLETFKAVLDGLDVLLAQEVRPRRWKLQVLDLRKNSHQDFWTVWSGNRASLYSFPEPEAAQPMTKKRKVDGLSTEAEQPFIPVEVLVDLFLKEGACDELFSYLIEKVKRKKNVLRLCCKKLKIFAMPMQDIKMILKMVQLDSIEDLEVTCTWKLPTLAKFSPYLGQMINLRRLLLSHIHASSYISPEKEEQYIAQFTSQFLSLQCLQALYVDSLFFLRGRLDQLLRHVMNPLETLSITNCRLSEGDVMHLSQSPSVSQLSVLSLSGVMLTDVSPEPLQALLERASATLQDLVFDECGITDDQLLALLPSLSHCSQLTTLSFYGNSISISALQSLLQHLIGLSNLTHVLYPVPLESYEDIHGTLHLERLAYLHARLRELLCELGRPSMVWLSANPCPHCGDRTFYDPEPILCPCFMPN
inactive: erlotinib 0.02 | [1] -0.056 | [2] -0.001 | [3] -0.027 | [4] -0.037 | [5] 0.013 | [6] -0.043 | [7] -0.004 | [8] 0.007 | IRAK-1-4 Inhibitor I -0.008

PWP2 (UniProt Q15269)
UniProt Q15269, sequence (Q15269 whole entry, looked up): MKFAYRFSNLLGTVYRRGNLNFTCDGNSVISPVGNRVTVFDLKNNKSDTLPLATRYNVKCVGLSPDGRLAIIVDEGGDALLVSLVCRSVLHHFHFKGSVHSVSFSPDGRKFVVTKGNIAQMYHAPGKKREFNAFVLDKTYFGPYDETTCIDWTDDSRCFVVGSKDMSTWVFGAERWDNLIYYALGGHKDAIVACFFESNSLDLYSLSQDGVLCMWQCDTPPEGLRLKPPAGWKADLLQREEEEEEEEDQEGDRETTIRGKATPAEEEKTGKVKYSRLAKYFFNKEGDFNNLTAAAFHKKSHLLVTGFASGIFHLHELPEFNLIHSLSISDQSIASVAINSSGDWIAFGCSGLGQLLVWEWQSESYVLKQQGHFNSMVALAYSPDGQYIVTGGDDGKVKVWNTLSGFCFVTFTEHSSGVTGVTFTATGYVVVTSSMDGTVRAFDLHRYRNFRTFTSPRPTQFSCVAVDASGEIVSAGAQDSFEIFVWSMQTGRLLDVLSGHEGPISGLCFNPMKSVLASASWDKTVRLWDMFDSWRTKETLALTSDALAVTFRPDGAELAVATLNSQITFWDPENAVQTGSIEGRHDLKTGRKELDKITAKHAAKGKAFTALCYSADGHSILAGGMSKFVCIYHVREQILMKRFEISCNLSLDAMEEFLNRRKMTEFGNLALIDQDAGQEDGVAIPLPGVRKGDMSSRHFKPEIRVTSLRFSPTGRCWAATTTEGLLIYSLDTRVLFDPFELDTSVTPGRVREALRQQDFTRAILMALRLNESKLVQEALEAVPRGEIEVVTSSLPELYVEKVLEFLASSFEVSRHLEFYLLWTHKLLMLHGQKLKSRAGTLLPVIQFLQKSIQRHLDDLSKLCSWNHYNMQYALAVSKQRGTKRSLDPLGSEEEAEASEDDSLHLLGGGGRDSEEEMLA
inactive: erlotinib 0.051 | [1] -0.076 | [2] -0.036 | [3] 0.02 | [4] 0.015 | [5] -0.012 | [6] -0.013 | [7] 0.018 | [8] 0.04 | IRAK-1-4 Inhibitor I -0.027

PIP4K2B (UniProt P78356)
inactive: erlotinib 0.038 | [1] -0.193 | [2] -0.021 | [3] 0.012 | [4] 0.096 | [5] 0.067 | [6] 0.013 | [7] 0.032 | [8] -0.02 | IRAK-1-4 Inhibitor I -0.019

PPME1 isoform 4 (UniProt Q9Y570)
inactive: erlotinib -0.002 | [1] -0.006 | [2] 0.023 | [3] -0.005 | [4] -0.035 | [5] 0.017 | [6] 0.065 | [7] 0.013 | [8] 0.01 | IRAK-1-4 Inhibitor I -0.006

PPP2CA (UniProt P67775)
inactive: erlotinib -0.088 | [1] 0.134 | [2] -0.057 | [3] -0.045 | [4] -0.007 | [5] 0.064 | [6] 0.016 | [7] 0.106 | [8] -0.027 | IRAK-1-4 Inhibitor I -0.041

PPIL3 (UniProt Q9H2H8)
inactive: erlotinib 0.022 | [1] 0.071 | [2] 0 | [3] -0.016 | [4] -0.039 | [5] -0.012 | [6] -0.028 | [7] -0.004 | [8] 0.071 | IRAK-1-4 Inhibitor I 0.03

PRKAR2A (UniProt P13861)
inactive: erlotinib 0.001 | [1] 0.032 | [2] 0.02 | [3] -0.02 | [4] -0.009 | [5] 0 | [6] -0.029 | [8] -0.212 | IRAK-1-4 Inhibitor I -0.06
active: [7] -0.252

PES1 (UniProt O00541)
UniProt O00541, sequence (O00541 whole entry, looked up): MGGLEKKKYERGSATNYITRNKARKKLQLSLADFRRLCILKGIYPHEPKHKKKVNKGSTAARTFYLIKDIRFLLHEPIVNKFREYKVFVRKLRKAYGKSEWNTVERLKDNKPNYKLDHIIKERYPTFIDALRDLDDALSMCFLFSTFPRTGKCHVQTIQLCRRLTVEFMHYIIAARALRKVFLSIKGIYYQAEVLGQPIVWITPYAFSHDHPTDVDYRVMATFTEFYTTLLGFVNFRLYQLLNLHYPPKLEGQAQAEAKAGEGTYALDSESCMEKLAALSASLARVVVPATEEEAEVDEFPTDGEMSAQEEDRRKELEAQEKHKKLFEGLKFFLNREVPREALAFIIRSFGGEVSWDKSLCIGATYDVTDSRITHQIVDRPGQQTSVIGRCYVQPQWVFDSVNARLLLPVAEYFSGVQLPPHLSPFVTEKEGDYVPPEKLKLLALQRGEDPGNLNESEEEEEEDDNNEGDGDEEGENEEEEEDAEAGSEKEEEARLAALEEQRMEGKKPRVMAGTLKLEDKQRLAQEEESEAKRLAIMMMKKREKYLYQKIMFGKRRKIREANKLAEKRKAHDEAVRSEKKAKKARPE
inactive: erlotinib 0 | [1] -0.071 | [2] -0.014 | [3] -0.044 | [4] -0.001 | [5] 0.001 | [6] -0.012 | [7] 0.025 | [8] -0.056 | IRAK-1-4 Inhibitor I 0.037

PCBP2 isoform 3 (UniProt Q15366)
inactive: erlotinib -0.017 | [1] 0.005 | [2] -0.027 | [3] 0.018 | [4] 0.034 | [5] 0.012 | [6] 0.042 | [7] 0.038 | [8] -0.022 | IRAK-1-4 Inhibitor I -0.026

PPCDC (UniProt Q96CD2)
UniProt Q96CD2, sequence (Q96CD2 whole entry, looked up): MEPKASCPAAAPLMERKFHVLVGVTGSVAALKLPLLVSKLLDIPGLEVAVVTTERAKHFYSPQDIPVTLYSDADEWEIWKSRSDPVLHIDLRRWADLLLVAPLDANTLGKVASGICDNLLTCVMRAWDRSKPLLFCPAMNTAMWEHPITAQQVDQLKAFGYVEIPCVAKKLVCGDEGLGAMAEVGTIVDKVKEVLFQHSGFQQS
inactive: erlotinib -0.019 | [1] 0.075 | [2] 0.033 | [3] -0.115 | [4] 0.004 | [5] 0.002 | [6] -0.115 | [7] -0.05 | [8] 0.084 | IRAK-1-4 Inhibitor I 0.023

PIP4P2 (UniProt Q8N4L2)
inactive: erlotinib 0.023 | [1] 0.039 | [2] -0.03 | [3] 0.032 | [4] -0.076 | [5] 0.019 | [6] -0.029 | [7] 0.034 | [8] 0.022 | IRAK-1-4 Inhibitor I -0.054

PTPN23 (UniProt Q9H3S7)
inactive: erlotinib 0.017 | [1] -0.029 | [2] 0.016 | [3] -0.01 | [4] -0.023 | [5] 0.008 | [6] -0.028 | [7] -0.013 | [8] -0.003 | IRAK-1-4 Inhibitor I -0.004

PDS5A (UniProt Q29RF7)
inactive: erlotinib 0.043 | [1] -0.015 | [2] -0.029 | [3] 0.052 | [4] 0.032 | [5] 0.012 | [6] -0.038 | [7] -0.005 | [8] 0.001 | IRAK-1-4 Inhibitor I -0.015

PMS1 (UniProt P54277)
inactive: erlotinib -0.024 | [1] 0.012 | [2] 0.041 | [3] -0.002 | [4] 0.106 | [5] 0.03 | [6] -0.094 | [7] -0.002 | [8] 0.016 | IRAK-1-4 Inhibitor I -0.027

POGK (UniProt Q9P215)
UniProt Q9P215, sequence (Q9P215 whole entry, looked up): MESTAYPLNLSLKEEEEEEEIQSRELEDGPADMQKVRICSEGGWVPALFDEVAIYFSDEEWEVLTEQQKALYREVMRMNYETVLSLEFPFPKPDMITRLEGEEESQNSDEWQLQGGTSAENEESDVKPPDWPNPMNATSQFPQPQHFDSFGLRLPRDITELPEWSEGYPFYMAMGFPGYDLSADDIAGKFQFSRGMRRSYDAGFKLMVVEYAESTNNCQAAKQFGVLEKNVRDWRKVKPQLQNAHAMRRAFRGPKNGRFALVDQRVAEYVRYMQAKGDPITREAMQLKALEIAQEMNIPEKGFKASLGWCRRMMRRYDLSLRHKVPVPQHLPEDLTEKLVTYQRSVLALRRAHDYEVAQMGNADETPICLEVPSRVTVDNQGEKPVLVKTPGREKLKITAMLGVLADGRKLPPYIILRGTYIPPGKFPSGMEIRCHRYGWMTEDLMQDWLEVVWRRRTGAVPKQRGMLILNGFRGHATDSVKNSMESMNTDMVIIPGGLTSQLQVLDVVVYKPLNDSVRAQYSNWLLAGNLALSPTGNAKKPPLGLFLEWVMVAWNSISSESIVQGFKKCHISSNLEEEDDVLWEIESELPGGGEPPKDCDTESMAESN
inactive: erlotinib 0.052 | [1] 0.053 | [2] 0.034 | [3] -0.059 | [4] -0.023 | [5] 0.104 | [6] -0.03 | [7] 0 | [8] 0.022 | IRAK-1-4 Inhibitor I 0.025

PIK3R1 (UniProt P27986)
active: [4] 0.348
inactive: erlotinib -0.027 | [1] -0.4 | [2] 0.008 | [3] 0.069 | [5] 0.076 | [6] 0.089 | [7] -0.015 | [8] 0 | IRAK-1-4 Inhibitor I 0.1

PTK2B (UniProt Q14289)
inactive: erlotinib 0.024 | [1] -0.012 | [2] 0.001 | [3] -0.012 | [4] -0.053 | [5] 0.027 | [6] 0.066 | [7] 0.067 | [8] -0.068 | IRAK-1-4 Inhibitor I 0.077

PHKG2 (UniProt P15735)
inactive: erlotinib -0.106 | [1] 0.062 | [2] 0.04 | [3] 0.075 | [4] 0.104 | [5] 0.022 | [6] 0.231 | [7] 0.045 | [8] -0.011 | IRAK-1-4 Inhibitor I 0.036

PPP1R8 (UniProt Q12972)
inactive: erlotinib 0.002 | [1] -0.032 | [2] 0.029 | [3] 0.002 | [4] -0.012 | [5] 0.008 | [6] 0.007 | [7] -0.009 | [8] 0.02 | IRAK-1-4 Inhibitor I 0.008

PCYT1B (UniProt Q9Y5K3)
inactive: erlotinib -0.016 | [1] 0.015 | [2] -0.006 | [3] 0.046 | [4] -0.03 | [5] 0.002 | [6] 0.044 | [7] -0.041 | [8] -0.032 | IRAK-1-4 Inhibitor I -0.023

PRPH isoform 2 (UniProt P41219)
UniProt P41219, sequence (P41219 whole entry, looked up): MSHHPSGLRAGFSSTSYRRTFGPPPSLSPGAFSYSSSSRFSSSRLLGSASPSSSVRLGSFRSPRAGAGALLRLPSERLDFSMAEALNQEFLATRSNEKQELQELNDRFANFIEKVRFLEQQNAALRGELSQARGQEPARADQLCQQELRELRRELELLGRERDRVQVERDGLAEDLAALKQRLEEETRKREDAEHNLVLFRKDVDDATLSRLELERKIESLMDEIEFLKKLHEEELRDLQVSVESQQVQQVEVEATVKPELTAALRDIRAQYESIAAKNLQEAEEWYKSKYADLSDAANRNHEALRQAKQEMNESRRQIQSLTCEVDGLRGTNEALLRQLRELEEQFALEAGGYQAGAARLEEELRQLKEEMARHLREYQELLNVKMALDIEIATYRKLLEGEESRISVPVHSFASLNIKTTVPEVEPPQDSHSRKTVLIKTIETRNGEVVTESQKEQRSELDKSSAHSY
inactive: erlotinib -0.007 | [1] 0.042 | [2] -0.025 | [3] -0.032 | [4] 0.066 | [5] -0.001 | [6] -0.114 | [7] 0.072 | [8] -0.005 | IRAK-1-4 Inhibitor I -0.011

PGGT1B (UniProt P53609)
UniProt P53609, sequence (P53609 whole entry, looked up): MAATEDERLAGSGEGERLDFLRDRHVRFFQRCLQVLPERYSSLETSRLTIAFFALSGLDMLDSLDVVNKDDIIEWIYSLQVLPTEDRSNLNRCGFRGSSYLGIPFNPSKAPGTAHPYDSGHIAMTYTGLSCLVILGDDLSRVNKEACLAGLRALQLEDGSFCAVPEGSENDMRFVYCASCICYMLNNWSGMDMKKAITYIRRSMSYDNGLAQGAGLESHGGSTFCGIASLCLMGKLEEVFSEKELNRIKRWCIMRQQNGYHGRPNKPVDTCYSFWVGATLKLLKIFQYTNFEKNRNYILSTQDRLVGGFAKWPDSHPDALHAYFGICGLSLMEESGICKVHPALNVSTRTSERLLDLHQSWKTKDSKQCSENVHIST
inactive: erlotinib -0.02 | [1] 0.039 | [2] -0.076 | [3] -0.011 | [4] 0.047 | [5] 0.14 | [6] 0.045 | [7] 0.008 | [8] -0.018 | IRAK-1-4 Inhibitor I -0.006

PFKFB4 (UniProt Q16877)
UniProt Q16877, sequence (Q16877 whole entry, looked up): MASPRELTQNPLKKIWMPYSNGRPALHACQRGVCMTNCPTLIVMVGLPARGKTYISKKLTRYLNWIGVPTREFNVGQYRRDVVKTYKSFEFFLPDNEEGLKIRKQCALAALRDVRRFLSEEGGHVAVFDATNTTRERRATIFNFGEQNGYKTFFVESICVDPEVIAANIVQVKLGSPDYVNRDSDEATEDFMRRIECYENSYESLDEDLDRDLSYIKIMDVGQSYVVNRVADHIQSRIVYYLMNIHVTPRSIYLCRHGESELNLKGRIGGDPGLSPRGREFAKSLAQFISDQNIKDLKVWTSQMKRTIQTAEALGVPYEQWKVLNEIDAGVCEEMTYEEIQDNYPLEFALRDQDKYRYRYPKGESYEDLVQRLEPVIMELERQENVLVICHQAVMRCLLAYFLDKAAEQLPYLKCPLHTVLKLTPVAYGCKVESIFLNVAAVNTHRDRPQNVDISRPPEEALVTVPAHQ
inactive: erlotinib 0.02 | [1] 0.044 | [2] 0.041 | [3] -0.024 | [4] -0.031 | [5] 0.096 | [6] -0.083 | [7] -0.003 | [8] 0.067 | IRAK-1-4 Inhibitor I -0.023

PIR (UniProt O00625)
inactive: erlotinib 0.017 | [1] -0.212 | [2] 0.01 | [3] 0.034 | [4] -0.034 | [5] 0.006 | [6] 0.151 | [7] 0.014 | [8] 0.027 | IRAK-1-4 Inhibitor I -0.02

PDXK (UniProt O00764)
UniProt O00764, sequence (O00764 whole entry, looked up): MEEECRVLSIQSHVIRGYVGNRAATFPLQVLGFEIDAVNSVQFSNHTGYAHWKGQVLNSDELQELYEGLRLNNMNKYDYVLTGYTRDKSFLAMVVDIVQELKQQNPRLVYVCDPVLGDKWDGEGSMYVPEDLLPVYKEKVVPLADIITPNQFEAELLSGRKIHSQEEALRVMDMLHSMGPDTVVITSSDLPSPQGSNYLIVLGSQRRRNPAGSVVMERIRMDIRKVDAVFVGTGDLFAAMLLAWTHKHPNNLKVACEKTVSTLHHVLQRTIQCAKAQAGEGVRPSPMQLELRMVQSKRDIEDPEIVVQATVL
inactive: erlotinib -0.003 | [1] 0.02 | [2] 0.103 | [3] -0.019 | [4] -0.02 | [5] -0.008 | [6] 0.021 | [7] 0.037 | [8] -0.012 | IRAK-1-4 Inhibitor I 0.018

PRKCSH (UniProt K7ELL7)
inactive: erlotinib -0.01 | [1] -0.124 | [2] 0.004 | [3] -0.056 | [4] 0 | [5] -0.036 | [6] -0.061 | [7] -0.096 | [8] -0.038 | IRAK-1-4 Inhibitor I -0.039

PLA2G4B isoform 6 (UniProt P0C869)
inactive: erlotinib 0.099 | [1] 0.064 | [2] 0.048 | [3] -0.099 | [4] 0.023 | [5] 0.062 | [6] -0.021 | [7] -0.011 | [8] 0.026 | IRAK-1-4 Inhibitor I 0.065

PHGDH (UniProt O43175)
UniProt O43175, sequence (O43175 whole entry, looked up): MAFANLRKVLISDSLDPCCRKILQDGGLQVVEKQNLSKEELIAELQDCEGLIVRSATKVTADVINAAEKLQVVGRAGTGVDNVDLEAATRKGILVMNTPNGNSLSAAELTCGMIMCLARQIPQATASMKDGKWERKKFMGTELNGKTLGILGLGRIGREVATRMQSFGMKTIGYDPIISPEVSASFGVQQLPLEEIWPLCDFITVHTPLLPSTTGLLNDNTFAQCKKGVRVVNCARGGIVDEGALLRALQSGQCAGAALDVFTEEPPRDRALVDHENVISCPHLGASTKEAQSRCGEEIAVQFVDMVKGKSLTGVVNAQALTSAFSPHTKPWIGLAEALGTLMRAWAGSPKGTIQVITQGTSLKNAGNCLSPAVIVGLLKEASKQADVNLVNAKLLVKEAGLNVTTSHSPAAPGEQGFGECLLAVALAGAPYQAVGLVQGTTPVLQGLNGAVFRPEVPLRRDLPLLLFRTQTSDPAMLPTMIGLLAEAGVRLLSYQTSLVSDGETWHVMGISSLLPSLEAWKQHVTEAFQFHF
inactive: erlotinib 0.033 | [1] 0.155 | [2] 0.05 | [3] -0.222 | [4] -0.092 | [5] -0.012 | [6] 0.04 | [7] 0.045 | [8] 0.021 | IRAK-1-4 Inhibitor I 0.011
